# PubChem BioAssay AID504327 (National Center for Advancing Translational Sciences (NCATS), 2011)
# Where “and” joins values, the source holds several entries; their conditions need not be identical. Equal values may be shown once. The whole screen tested about 390,000 compounds, of which about 820 (0.21%) were called active. Not shown: some 3% with an inconclusive outcome. The call rests on the fitted dose curve; in most records, active means well fitted inhibition curve with a large enough effect; inconclusive means small, poorly fitted or top-dose-only effect, or another doubt; inactive means no such curve, though single readings can be large or run the other way. The full list was thinned out, with actives kept by preference. The source holds several records for some structures; these can differ, active in one and inactive in another.
# Target: Histone acetyltransferase KAT2A (Homo sapiens) (UniProt Q92830)
# Assay: qHTS Assay for Inhibitors of GCN5L2
# Settings: GCN5L2 HAT assay, ThioGlo1 CoA-SH fluorescence; series mostly up to 58.9 µM; activity change, negative = inhibition: at the top concentration
# From the text: Histone acetyltransferase (HAT) enzymes transfer a […] group from acetyl-coenzyme A to the epsilon-amino group of conserved lysine residues of N-terminal histone tails. Acetylation results in charge neutralization of this positively charged amino acid, decreasing interactions with the […] backbone and making the DNA more accessible for transcription. HATs have been recognized as an emerging drug target for treatment of cancer, diabetes, asthma, chronic obstructive pulmonary disease, cardiac disease, and viral infection. Protein identified with HAT activity include the […] like 2 (GCN5L2, a.ka. Histone acetyltransferase KAT2A) which acetylates histone H3 at Lys9, 14, 18, 13, and to lesser extent histones H4 and H2B. This activates transcription of the gene by modulating chromatin structure and installing the acetyllysine recognition mark for bromodomain-containing coactivator proteins.
# A quantitative high throughput screen was developed to identify small molecule inhibitors. The assay is based on the principle that it measures formation of reduced CoA with the pro-fluorescent maleimide derivative ThioGlo1 that becomes fluorescent upon reaction with the free thiol of CoA.
# A large number of artifacts are expected in this primary screen, compounded by the assay format (fluorescent artifacts) and by the high top concentration tested for each substance. This BioAssay data deposition should be used with caution, and counterscreen and secondary assay validation is essential since very few actives from the primary screen are expected to be true inhibitors of GCN5L2.
# [2] Yasgar, et al. Compound Management for Quantitative High-Throughput Screening. JALA. 2008 Apr;13(2):79-89.
# [3] Inglese, et al. Quantitative high-throughput screening: a titration-based approach that efficiently identifies biological activities in large chemical libraries. Proc Natl Acad Sci. 1;103(31):11473-8. 2006. PMID: 16864780
# NIH Molecular Libraries Probe Production Network [MLPCN]
# NIH Chemical Genomics Center [NCGC]
# Structural Genomics Consortium (SGC)
# To each well of a 1,536w plate, 3ul of GCN5L2 (final concentration 20nM, in 50mM HEPES, 0.1mM EDTA (pH 7.5), 0.01% Tween-20 buffer) are added using a Kalypsys dispenser. Only buffer is added to some wells as a control. A Kalypsys pin-tool transferred 23nl of library compound solution in DMSO to each well, as well as the control inhibit garcinol. . Following a 15 min incubation of enzyme with compounds at room temperature, 1ul mixture of ThioGlo1 (50uM final), H3(1-25) peptide (75uM final), and Acetyl-CoA (70uM final) is added. Plates are read immediately on the ViewLux (PerkinElmer) (Ex340nm/Em540nm) for a 0 min read, incubated for 20 min at room temperature, and read again on the ViewLux with the same settings. The initial read was carried out to identify compounds that are potentially fluorescent.
# On the % scale 0 is the no-effect control and ±100 the full control effect; potency means the concentration at half of the fitted maximal effect.
# Histone acetyltransferase KAT2A (Homo sapiens), sequence (Q92830 whole entry, looked up): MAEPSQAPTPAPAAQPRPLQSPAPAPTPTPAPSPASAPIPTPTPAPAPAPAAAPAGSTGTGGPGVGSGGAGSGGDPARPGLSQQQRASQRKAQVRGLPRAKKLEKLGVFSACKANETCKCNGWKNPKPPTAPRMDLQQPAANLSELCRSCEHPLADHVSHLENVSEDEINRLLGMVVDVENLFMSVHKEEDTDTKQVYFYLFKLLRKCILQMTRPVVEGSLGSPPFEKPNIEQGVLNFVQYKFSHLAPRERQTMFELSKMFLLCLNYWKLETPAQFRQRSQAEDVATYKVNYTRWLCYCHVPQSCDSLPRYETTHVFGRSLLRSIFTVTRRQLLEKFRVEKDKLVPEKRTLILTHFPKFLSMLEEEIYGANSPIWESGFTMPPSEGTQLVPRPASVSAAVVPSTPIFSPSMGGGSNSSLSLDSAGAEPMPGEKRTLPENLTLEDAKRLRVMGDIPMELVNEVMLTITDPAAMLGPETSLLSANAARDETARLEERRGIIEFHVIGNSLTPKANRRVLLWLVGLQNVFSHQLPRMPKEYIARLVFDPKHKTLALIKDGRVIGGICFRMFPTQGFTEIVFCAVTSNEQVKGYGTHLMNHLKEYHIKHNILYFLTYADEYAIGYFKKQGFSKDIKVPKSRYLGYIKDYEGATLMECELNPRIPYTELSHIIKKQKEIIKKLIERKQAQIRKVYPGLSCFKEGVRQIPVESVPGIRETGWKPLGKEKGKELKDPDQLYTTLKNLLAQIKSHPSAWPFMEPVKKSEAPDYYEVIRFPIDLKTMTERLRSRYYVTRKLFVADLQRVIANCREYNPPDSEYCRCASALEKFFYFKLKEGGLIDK
Compound,"activity change, negative = inhibition",Potency
O=C1C(c2[nH]c3ccccc3c2O)=Nc2ccccc21,-21.1% (inactive),
CC(C)(O)c1ccccc1CC[C@H](SCC1(CC(=O)O)CC1)c1cccc(/C=C/c2ccc3ccc(Cl)cc3n2)c1,,20 µM (active)
CCOC(=O)C(Cc1ccc(N)cc1)N1C(=O)c2ccccc2C1=O (stereo not drawn),-5.43% (inactive),
CC1OC(OCC2OC(Oc3c(-c4ccc(O)c(O)c4)oc4cc(O)cc(O)c4c3=O)C(O)C(O)C2O)[C@@H](O)C(O)C1O (stereo partly drawn),-15.9% (inactive),
O=C1NS(=O)(=O)c2ccccc21,,inactive
C=CCOC(=O)C(=C)C,0% (inactive),
Brc1ccc(C2=NCCC(c3ccccc3)O2)cc1 (stereo not drawn),16.1% [at 88.6 µM] (inactive),
CCOC(=O)c1sc(=S)n2c1[nH]c(=O)c1ccc(C(=O)OC)cc12,,35.5 µM (active)
Cc1c(C(=O)OC(C)C)sc(NC(=O)c2cccnc2)c1C#N,,3.16 µM (active)
COC(=O)c1sc2[nH]c(=S)n(N)c(=O)c2c1C,-14.2% (inactive),
CCOC(=O)Cn1c(=O)sc2cccc(Cl)c21,0.871% (inactive),
NCCCCC(N)C(=O)O (stereo not drawn),,inactive
O=c1[nH]c(=S)[nH]c2[nH]c(=S)[nH]c12,,4.47 µM (active) and 3.55 µM (active)
COc1ccccc1-c1nc(NCc2cccs2)c2ccccc2n1,-21.4% (inactive),
COc1cc2c(cc1OC)CC(=O)N(CCCN(C)C[C@H]1Cc3cc(OC)c(OC)cc31)CC2,-3.71% (inactive),
COc1ccc(C(=O)N2CCC3(CC2)CCN(c2ccccn2)CC3)cc1,7.2% (inactive),
O=P(O)(O)C(O)c1ccc2ccccc2c1 (stereo not drawn),9.85% (inactive),
O=C1OCCN1C(=O)[C@H]1[C@H](c2ccc(Cl)cc2)C(c2cccc(Cl)c2)=NN1c1ccc(Br)cc1,,inactive and 12.6 µM (active)
C[C@@H]1C(c2ccc(F)cc2)=NN(c2ccc(Br)cc2)[C@H]1C(=O)N1CCOC1=O,,inactive
CCNc1ncc2ncc(=O)n(Cc3cccc(OC)c3)c2n1,-13.7% (inactive),
CC(C)[C@@H]1NC(=O)[C@H](Cc2ccccc2)NC(=O)[C@@H](CC(=O)O)NC(=O)CNC(=O)[C@H](CCCNC(=N)N)NC1=O,10.5% (inactive),
O=Cc1c(N2CCN(c3cccc(Cl)c3)CC2)nc2ccccn2c1=O,0.398% (inactive),

Compound,"activity change, negative = inhibition",Potency
O=c1cc(-c2ccccc2)n2c(SCc3ccccc3)nnc2[nH]1,-22.5% (inactive),
C[C@@H]1O[C@@H](OC[C@H]2O[C@@H](Oc3cc(O)c4c(c3)O[C@H](c3ccc(O)c(O)c3)CC4=O)[C@H](O)[C@@H](O)[C@@H]2O)[C@H](O)[C@H](O)[C@H]1O,-18.7% (inactive),
O=S(O)S(=O)(=O)O,0.862% (inactive),
NNc1nnc(NN)c2ccccc12,-1.8% (inactive),
O=C(c1csnn1)N1CCC2(CC1)CN(c1ncccn1)C2,-3.32% (inactive),
CCOC(=O)C1C/C(=C\C(C)=O)c2cccc(C(F)(F)F)c2O1 (stereo not drawn),8.45% [at 88.6 µM] (inactive),
Cc1ccccc1NC(=O)c1cnn(-c2ccccc2)c1NC(=O)c1ccco1,-1.21% (inactive),
N#Cc1ccc(CN2CCCC3(CCN(C(=O)c4ccco4)CC3)C2)cc1,5.96% (inactive),
CC(C)C(NS(=O)(=O)c1ccc(-c2ccc(Br)cc2)cc1)C(=O)O (stereo not drawn),0% (inactive),
O=C(Nc1cccc(F)c1)N1CC2(CCN(C(=O)c3cnccn3)CC2)C1,-0.477% (inactive),
C=CCC1CCC(=O)N2CCCC12 (stereo not drawn),-15.7% [at 135 µM] (inactive),
O=C(O)CCCCC(=O)O,58.8% (inactive),
Cc1ccc(Cl)cc1NC(=O)C(C)n1nnc2sc(-c3ccccc3)cc2c1=O (stereo not drawn),,31.6 µM (active)
COc1cccc(Nc2ncc3ncc(=O)n(C4CC4)c3n2)c1,-6.14% (inactive),
C=C1C(=CC=C2CCC[C@@]3(C)[C@@H]2CC[C@H]3[C@H](C)CCCC(C)C)C[C@@H](O)C[C@@H]1O,-15.3% (inactive),
COc1cccc(Cn2c(=O)c(-c3cc(F)cc(F)c3)nc3cnc(OC)nc32)c1,-18.4% (inactive),
C=C(C)C1CC=C(C)C(O)C1 (stereo not drawn),6.72% (inactive),
COc1ccccc1-c1cc(NCc2cccs2)ncn1,-5.87% (inactive),
CCCCCCCCCc1ccc(OCCOCCOCCOCCOCCOCCOCCOCCOCCO)cc1,27.3% (inactive),
CC(=O)OCC(=O)[C@@]1(O)CCC2C3CCC4=CC(=O)CC[C@]4(C)C3C(=O)C[C@]21C (stereo partly drawn),22% (inactive),
Cc1cc2nn(-c3ccc(Cl)cc3)nc2cc1NC(=O)C(C)C,0.272% (inactive),
